The source of these data is article PMC13541613, “GHT-SELEX demonstrates unexpectedly high intrinsic sequence specificity and complex DNA binding of many human transcription factors”.

Common to all, as to assay: HT-SELEX; 20 mM HEPES pH 7, 140 mM KCl, 5 mM NaCl, 1 mM K2HPO4, 2 mM MgSO4, 100 uM EGTA, ZnSO4, 0.1% Tween20; room temperature, 1 h; high values mean tight binding
What all share (settings): protein: ivt; tags: eGFP (N-terminal); dsDNA, one strand shown

One test deals with ZNF721 full-length (Homo sapiens, UniProt Q8TF20-2 1-923). The method in brief: (§1)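 In HEPES/KCl low-stringency buffer with Tween20, a bead-immobilised tagged transcription factor (full-length or DNA-binding-domain fragment, from HEK293 lysate or cell-free extract) was incubated with a randomized 40-base DNA library for 1 h at room temperature. DNA retained after washing was heat-eluted, amplified by PCR over successive cycles and Illumina-sequenced, giving ~3 million 60 bp reads per sample. The reported binding signal, a relative k-mer count in those selected reads, rises with tighter binding.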
Chain of ZNF721 full-length (Q8TF20 other isoform, or with tags, fused parts or gaps): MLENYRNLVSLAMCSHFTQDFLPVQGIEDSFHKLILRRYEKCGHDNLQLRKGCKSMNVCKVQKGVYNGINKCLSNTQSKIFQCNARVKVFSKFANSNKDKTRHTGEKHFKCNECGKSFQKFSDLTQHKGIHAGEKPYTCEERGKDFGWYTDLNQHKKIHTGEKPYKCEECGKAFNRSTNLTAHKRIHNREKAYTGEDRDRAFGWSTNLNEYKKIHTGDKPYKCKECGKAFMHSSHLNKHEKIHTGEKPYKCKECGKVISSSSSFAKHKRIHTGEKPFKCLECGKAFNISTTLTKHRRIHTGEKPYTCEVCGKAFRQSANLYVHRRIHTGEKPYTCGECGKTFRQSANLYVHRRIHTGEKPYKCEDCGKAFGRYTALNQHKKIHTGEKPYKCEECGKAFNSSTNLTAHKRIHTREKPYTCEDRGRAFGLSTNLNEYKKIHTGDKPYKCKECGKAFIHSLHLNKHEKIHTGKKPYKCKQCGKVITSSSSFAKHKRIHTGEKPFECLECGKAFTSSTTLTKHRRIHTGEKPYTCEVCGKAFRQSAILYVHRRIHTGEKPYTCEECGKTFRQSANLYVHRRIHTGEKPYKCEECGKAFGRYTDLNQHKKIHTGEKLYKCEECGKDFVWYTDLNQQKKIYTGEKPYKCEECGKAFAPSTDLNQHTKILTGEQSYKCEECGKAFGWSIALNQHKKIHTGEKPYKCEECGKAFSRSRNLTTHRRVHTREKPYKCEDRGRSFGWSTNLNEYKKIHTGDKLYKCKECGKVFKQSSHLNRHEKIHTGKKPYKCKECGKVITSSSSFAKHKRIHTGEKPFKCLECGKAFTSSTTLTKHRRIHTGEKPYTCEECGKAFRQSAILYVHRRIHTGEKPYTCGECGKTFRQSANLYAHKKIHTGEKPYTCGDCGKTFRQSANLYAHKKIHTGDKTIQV

In a further test the target is ZNF721 DBD1 (Homo sapiens, UniProt Q8TF20-2 29-461). The method in brief:
as §1

For another test, the target named is ZNF721 DBD2 (Homo sapiens, UniProt Q8TF20-2 395-923). The method in brief:
as §1

Chain of ZNF721 DBD2 (Q8TF20 383-911): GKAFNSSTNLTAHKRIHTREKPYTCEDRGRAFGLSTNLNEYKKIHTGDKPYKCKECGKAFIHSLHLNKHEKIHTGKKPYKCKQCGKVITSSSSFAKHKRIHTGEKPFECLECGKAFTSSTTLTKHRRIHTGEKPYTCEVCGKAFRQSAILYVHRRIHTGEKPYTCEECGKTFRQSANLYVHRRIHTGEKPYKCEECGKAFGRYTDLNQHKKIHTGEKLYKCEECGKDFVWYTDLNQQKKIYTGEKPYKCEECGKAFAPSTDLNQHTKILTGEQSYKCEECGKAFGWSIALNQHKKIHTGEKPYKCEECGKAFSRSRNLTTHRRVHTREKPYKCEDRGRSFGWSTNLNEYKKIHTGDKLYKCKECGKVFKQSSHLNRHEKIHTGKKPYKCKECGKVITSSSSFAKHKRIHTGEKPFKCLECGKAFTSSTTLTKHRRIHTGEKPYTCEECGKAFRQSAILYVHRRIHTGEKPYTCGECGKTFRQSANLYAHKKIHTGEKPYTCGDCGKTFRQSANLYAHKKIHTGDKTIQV
Chain of ZNF721 DBD1 (Q8TF20 17-449): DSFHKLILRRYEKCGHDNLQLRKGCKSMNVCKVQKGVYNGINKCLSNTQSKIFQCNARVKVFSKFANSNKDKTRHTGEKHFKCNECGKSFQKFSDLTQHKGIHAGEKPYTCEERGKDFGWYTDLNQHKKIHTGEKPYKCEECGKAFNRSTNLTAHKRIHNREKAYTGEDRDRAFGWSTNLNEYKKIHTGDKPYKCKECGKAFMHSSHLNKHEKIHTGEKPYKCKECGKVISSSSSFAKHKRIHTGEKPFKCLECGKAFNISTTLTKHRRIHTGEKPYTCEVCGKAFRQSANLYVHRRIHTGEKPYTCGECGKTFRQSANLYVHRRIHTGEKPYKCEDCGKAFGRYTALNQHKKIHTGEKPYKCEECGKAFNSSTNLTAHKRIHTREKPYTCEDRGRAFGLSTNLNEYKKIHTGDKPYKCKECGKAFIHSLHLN

As for CCTCCCCGCC, the binding signal with ZNF721 full-length stood at 0.138 relative 10-mer count; with ZNF721 DBD1, 0.00697 relative 10-mer count; with ZNF721 DBD2, 0.00923 relative 10-mer count.
In the same order, the values of CCACTCCCCC are 0.12 relative 10-mer count, 0.00436 relative 10-mer count and 0.00144 relative 10-mer count.
Consider GCCACCCCCC, for which the figures for the binding signal with ZNF721 full-length, with ZNF721 DBD1 and in the test with ZNF721 DBD2 were 0.138 relative 10-mer count, 0.00546 relative 10-mer count and 0.00348 relative 10-mer count, respectively.
In the same order, the values of CCCACCACCA are 0.199 relative 10-mer count, 0.00784 relative 10-mer count and 0.00599 relative 10-mer count.
As for GCCCACCCAC, the binding signal with ZNF721 full-length is 0.168 relative 10-mer count; with ZNF721 DBD1, 0.0061 relative 10-mer count; in the test with ZNF721 DBD2, 0.00983 relative 10-mer count.
With CCCCGTCCCC, the binding signal came out at 0.212 relative 10-mer count with ZNF721 full-length, 0.00789 relative 10-mer count in the test with ZNF721 DBD1 and 0.00192 relative 10-mer count with ZNF721 DBD2.
For the sequence ACCCCCCGCC, the binding signal with ZNF721 full-length turned out to be 0.137 relative 10-mer count; with ZNF721 DBD1, 0.00555 relative 10-mer count; with ZNF721 DBD2, 0.00384 relative 10-mer count.
On to CAGCCCCCCC, for which the binding signal with ZNF721 full-length was determined as 0.103 relative 10-mer count; in the test with ZNF721 DBD1, 0.00284 relative 10-mer count; with ZNF721 DBD2, 0.0267 relative 10-mer count.
In the same order, the values of CCCCTCCCTC are 0.159 relative 10-mer count, 0.00789 relative 10-mer count and 0.00336 relative 10-mer count.
For CACCCTCCCC, the binding signal was determined as 0.212 relative 10-mer count in the test with ZNF721 full-length, 0.00945 relative 10-mer count with ZNF721 DBD1 and 0.00312 relative 10-mer count in the test with ZNF721 DBD2.
Consider ACAAAAAAGC, for which the binding signal came out at 0.187 relative 10-mer count with ZNF721 full-length, 0.0198 relative 10-mer count with ZNF721 DBD1 and 0.0647 relative 10-mer count in the test with ZNF721 DBD2.
On to ACCCCCACCG, for which the binding signal with ZNF721 full-length was 0.102 relative 10-mer count; with ZNF721 DBD1 it was 0.00367 relative 10-mer count; with ZNF721 DBD2 it was 0.00336 relative 10-mer count.
As for CCAAAAAAAC, the binding signal turned out to be 0.106 relative 10-mer count with ZNF721 full-length, 0.0017 relative 10-mer count in the test with ZNF721 DBD1 and 0.082 relative 10-mer count in the test with ZNF721 DBD2.
Turning to CACCCCCCCG, the binding signal came out at 0.131 relative 10-mer count with ZNF721 full-length, 0.00252 relative 10-mer count in the test with ZNF721 DBD1 and 0.003 relative 10-mer count with ZNF721 DBD2.
On to CAGCCCACCC, for which the binding signal with ZNF721 full-length was 0.151 relative 10-mer count; with ZNF721 DBD1, 0.00431 relative 10-mer count; with ZNF721 DBD2, 0.0841 relative 10-mer count.
With AAAAAGAAGC, the values for the binding signal with ZNF721 full-length, with ZNF721 DBD1 and in the test with ZNF721 DBD2 were 0.126 relative 10-mer count, 0.0301 relative 10-mer count and 0.0126 relative 10-mer count, respectively.
On to GCCCCCCCCC, for which the binding signal with ZNF721 full-length was determined as 0.112 relative 10-mer count; with ZNF721 DBD1, 0.00367 relative 10-mer count; with ZNF721 DBD2, 0.00276 relative 10-mer count.
Regarding CCACCGCCCC, the binding signal with ZNF721 full-length was determined as 0.256 relative 10-mer count; with ZNF721 DBD1, 0.0117 relative 10-mer count; with ZNF721 DBD2, 0.00455 relative 10-mer count.
As to AAAGCTATCC, the binding signal with ZNF721 full-length came to 0.165 relative 10-mer count; with ZNF721 DBD1 it was 0.0786 relative 10-mer count; with ZNF721 DBD2 it was 0.00156 relative 10-mer count.
For CCCTCCACCC, the binding signal with ZNF721 full-length came to 0.321 relative 10-mer count; with ZNF721 DBD1, 0.0139 relative 10-mer count; in the test with ZNF721 DBD2, 0.00731 relative 10-mer count.
For GAAAAGCAGC, the binding signal with ZNF721 full-length turned out to be 0.106 relative 10-mer count; with ZNF721 DBD1, 0.00147 relative 10-mer count; with ZNF721 DBD2, 0.125 relative 10-mer count.
As for CAACCCCCCC, the binding signal was 0.131 relative 10-mer count with ZNF721 full-length, 0.00431 relative 10-mer count with ZNF721 DBD1 and 0.00252 relative 10-mer count with ZNF721 DBD2.
In the same order, the values of CTCCCCACCA are 0.115 relative 10-mer count, 0.00596 relative 10-mer count and 0.00587 relative 10-mer count.
For AAGCTATCCC, the binding signal stood at 0.172 relative 10-mer count with ZNF721 full-length, 0.105 relative 10-mer count in the test with ZNF721 DBD1 and 0.0012 relative 10-mer count in the test with ZNF721 DBD2.
ACCCCACCCT: the binding signal with ZNF721 full-length is 0.104 relative 10-mer count; with ZNF721 DBD1 it was 0.005 relative 10-mer count; in the test with ZNF721 DBD2 it was 0.00372 relative 10-mer count.
AAGGCATACC: the binding signal in the test with ZNF721 full-length was determined as 0.13 relative 10-mer count; in the test with ZNF721 DBD1, 0.00183 relative 10-mer count; in the test with ZNF721 DBD2, 0.114 relative 10-mer count.
For AAAAAGCGTC, the binding signal is 0.108 relative 10-mer count with ZNF721 full-length, 0.0239 relative 10-mer count with ZNF721 DBD1 and 0.0102 relative 10-mer count with ZNF721 DBD2.
For the sequence CGTCCCCCAC, the binding signal with ZNF721 full-length was 0.104 relative 10-mer count; in the test with ZNF721 DBD1, 0.00468 relative 10-mer count; in the test with ZNF721 DBD2, 0.00407 relative 10-mer count.
In the case of CCCCCCCACC, the binding signal with ZNF721 full-length was 0.358 relative 10-mer count; with ZNF721 DBD1, 0.0144 relative 10-mer count; with ZNF721 DBD2 it was 0.00791 relative 10-mer count.
On to CCCCCCTACC, for which the binding signal worked out at 0.127 relative 10-mer count with ZNF721 full-length, 0.00569 relative 10-mer count with ZNF721 DBD1 and 0.0036 relative 10-mer count in the test with ZNF721 DBD2.
